Here are results for 18 compounds from PubChem BioAssay (EPA / NIEHS).

Inconclusive results are not listed. The source made the active and inactive calls. The calls were made as follows: active = hit-call score of the fitted dose curve at least 0.9, where 1 is the maximum; inconclusive = response in the unintended direction; inactive = score below 0.9.

Chain of Peroxisome proliferator-activated receptor gamma (Homo sapiens) (P37231 whole entry, looked up): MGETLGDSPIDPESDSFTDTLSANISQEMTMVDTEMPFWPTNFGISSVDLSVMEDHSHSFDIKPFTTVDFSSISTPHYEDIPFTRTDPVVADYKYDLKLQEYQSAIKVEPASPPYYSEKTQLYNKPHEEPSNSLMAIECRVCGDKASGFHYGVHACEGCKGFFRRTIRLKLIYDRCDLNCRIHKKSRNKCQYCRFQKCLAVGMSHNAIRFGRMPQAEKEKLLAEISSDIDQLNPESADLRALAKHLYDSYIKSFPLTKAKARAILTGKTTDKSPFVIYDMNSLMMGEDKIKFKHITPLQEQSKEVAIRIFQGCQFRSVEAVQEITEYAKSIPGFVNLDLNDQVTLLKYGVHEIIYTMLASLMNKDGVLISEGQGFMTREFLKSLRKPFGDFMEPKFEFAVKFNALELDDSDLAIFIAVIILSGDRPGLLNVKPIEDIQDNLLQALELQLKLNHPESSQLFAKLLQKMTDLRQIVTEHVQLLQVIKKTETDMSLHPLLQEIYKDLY

The test has as its target Peroxisome proliferator-activated receptor gamma (Homo sapiens) (UniProt P37231). As to the kind of experiment: NVS_NR_hPPARg: NovaScreen (NVS) Nuclear Receptor Binding Assay for human Peroxisome Proliferator-activated Receptor gamma (PPARg) (AID 2283370). The protocol: NVS_NR_hPPARg is a biochemical, single-readout assay that uses extracted gene-proteins in a cell-free assay. Measurements were taken 2 hours after chemical dosing in a 384-well plate.NVS_NR_hPPARg is one of one assay component(s) measured or calculated from the NVS_NR_hPPARg assay. It is designed to make measurements of fluorescent polarization, a form of binding reporter, as detected with fluorescence polarization signals by Fluorescence Polarization technology.Data from the assay component NVS_NR_hPPARg was analyzed into 1 assay endpoint. This assay endpoint, NVS_NR_hPPARg, was analyzed in the positive analysis fitting direction relative to DMSO as the negative control and baseline of activity. Using a type of binding reporter, loss-of-signal activity can be used to understand changes in the binding as they relate to the gene PPARG. Furthermore, this assay endpoint can be referred to as a primary readout, because the performed assay has only produced 1 assay endpoint. To generalize the intended target to other relatable targets, this assay endpoint is annotated to the nuclear receptor intended target family, where the subfamily is non-steroidal.
Binding assays used specific radioligands (tritiated, iodinated) with non-radioactive competitive displacement ligands in agonist or antagonist protocols (as indicated) and various reference compounds and inhibitors to titrate specific binding to receptors and transporters. Most enzyme assays (CYPs, kinases, phosphatases, proteases, HDACs) used recombinant protein and specific substrates (fluorescence mostly, some colorimetric and radioactive) and inhibitors, followed by a biochemical separation of substrate and product. All assays for the biochemical HTS were initially run in duplicate at a single concentration (10 uM for CYP450 assays and 25 uM for all others). […] Each assay was run with positive and negative controls, and concurrent controls on every plate. The follow-up (secondary) screen tested active chemical-pairs in concentration series, as well as a few additional assays not tested in the primary screen, some selected negative inactives, and several cases re-run in the concentration series for confirmatory purposes.
With `CC(C)CCCCCCCOC(=O)c1ccc(C(=O)OCCCCCCCC(C)C)c(C(=O)OCCCCCCCC(C)C)c1`, the call was inactive.

Consider `CCCCCCCCCCCCCC(=O)O`, for which the compound was classed as inactive.

As to `c1ccc(CCCc2ccccn2)cc1`, the compound was called inactive.

On to `O=C1C(c2[nH]c3ccc(S(=O)(=O)O)cc3c2O)=Nc2ccc(S(=O)(=O)O)cc21`, for which the call was inactive.

With `COC(C)CCO` (stereo not drawn), the call was inactive.

`OC1OC[C@@H](O)[C@H](O)[C@H]1O` (stereo partly drawn): the compound was classed as inactive.

On to `O=C(Oc1ccccc1)c1ccc(O)cc1`, for which the call was inactive.

On to `BrC1CCC(Br)C(Br)CCC(Br)C(Br)CCC1Br` (stereo not drawn), for which the compound was called inactive.

For `CCC/C=C/C=O`, the outcome was inactive.

For the compound `CCCCC(CC)COC(=O)/C=C\C(=O)OCC(CC)CCCC` (stereo not drawn), the call was inactive.

Regarding `CCCCCC(CO)CCC` (stereo not drawn), the compound was called inactive.

As for `O=C[C@@H](O)[C@H](O)[C@H](O)CO`, the outcome was inactive.

Consider `CCCC/C=C\CCCCCCCCCC=O`, for which the compound was called inactive.

As for `CCCCCCCCCCCCCCCC(=O)O`, the call was inactive.

For the compound `CCCCCCCCCCCCCCCC(=O)OC[C@H](O)[C@H]1OC(=O)C(O)=C1O`, the AC50 (in general, the concentration giving half of the maximal activity seen) is 25 µM (active).

As for `OCCN1CCNCC1`, the outcome was inactive.

For the compound `O=Nc1ccc(Nc2ccccc2)cc1`, the call was inactive.

As for `CCCCCCCCCCCCCOS(=O)(=O)O`, the AC50 is 0.832 µM (active).
